p53null 32C tox = p53 null cell cytotoxicity, permissive temperature | H1299-neo p53 null cells, ATP luminescence, 24 h, 32C | Potency, µM (titrated, usually from 46.1 µM), for inactives: at the top dose activity change, negative = cytotoxicity, hits mostly cytotoxic | 55,000 compounds, 0.62% hits | AID 903;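 further: potency means the concentration at half of the fitted maximal effect; 0% = DMSO only and -100% = full killing by 100 µM tamoxifen; nearly all actives have a fitted effect of over 55% in size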
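AC50 values derive from Hill modelling of qHTS concentration-response data (up to 46 uM) in H1299-neo cells. Cells were treated 24 h at 32C following overnight attachment at 37C; viability was read as cellular ATP.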
p53null 39C kill = selectivity test: cytotoxicity in p53 null cells, nonpermissive temperature. H1299 p53-null (neo) cells, 39C, ATPlite viability, 24 h. Potency, µM (highest dose often 46.1 µM), inactives show top-dose activity, negative = cell killing, hits mostly cytotoxic. 55,000 compounds, 0.97% hits. AID 904;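 further: potency means the concentration at half of the fitted maximal effect; 0% = DMSO only and -100% = full killing by 100 µM tamoxifen; nearly all actives have a fitted effect of over 50% in size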
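H1299 lung cancer cells, p53-null (H1299-neo) or expressing p53 A138V (H1299-p53A138V), were plated overnight at 37C, then exposed to compounds at up to 46 uM for 24 hr at 39C. Viability was read by ATP-based luminescence.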
PMP22 txn prim = modulators of PMP22 gene transcription in S16 Schwann cells; S16 Pmp22-F2sN Schwann cells, FLuc/NLuc coincidence luminescence, 24 h; Potency, µM (series often up to 57.5 µM), inactives show at the top dose activity change, negative = inhibition, usual class: inhibitors; 43,000 compounds, 2% hits; active means clear falling dose curves in both reporters; inconclusive means both reporters move, but less clearly or upward; inactive means either reporter flat; the % is the NLuc reporter signal; further: potency means the concentration at half of the fitted maximal effect; on the % scale 0 is the no-effect control and ±100 the full control effect
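S16 Schwann cells carrying FLuc/NLuc coincidence reporter in the Pmp22 3' UTR treated with compound 24 h at 37C; FLuc then NLuc luminescence read sequentially by dual-luciferase reagents.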
S16 F2sN tox = toxic to S16 Pmp22-F2sN Schwann cells; S16 Pmp22-F2sN Schwann cells viability, CellTiter-Glo, 24 h; Potency, µM (top dose mostly 57.5 µM), for the others: top-dose activity change, negative = cytotoxicity, hits mostly cytotoxic; 43,000 compounds, 0.48% hits; further: potency means the concentration at half of the fitted maximal effect; on the % scale 0 is the no-effect control and ±100 the full control effect; nearly all actives have a fitted effect of over 65% in size
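Used to flag compounds lowering reporter output through toxicity, this quantitative HTS measures ATP-based CellTiter-Glo luminescence in S16 Pmp22-F2sN Schwann cells after 24 h compound exposure at 37C.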
mTORC1 inh = inhibitors of mTORC1 signaling in Tsc2-/- p53-/- MEF cells; Potency, µM (titrated, usually from 38.3 µM), without a hit: at the highest dose activity change, negative = inhibition, most hits filed as inhibitors; AID 493208; 44,000 compounds, 0.78% hits; Tsc2-/- p53-/- MEF, phospho-rpS6 immunofluorescence/PI, 24 h;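 further: potency means the concentration at half of the fitted maximal effect; plate controls were DMSO for no effect and rapamycin for full effect; nearly all actives have a fitted effect of over 50% in size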
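Plate MEFs (Tsc2-/-, p53-/-, empty vector) in DMEM/10% FBS; after 24 h add compound, incubate 24 h at 37 degree Celsius; fix in PFA/TX-100, block, stain phospho-rpS6 and 10 uM PI; scan at 488 nm; report % positive cells.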
NLuc saturating = NanoLuc enzyme inhibition artifact for PMP22 screen. shares compounds with PMP22 txn prim. Secreted NLuc enzyme (filtered S16 cell medium), Nano-Glo luminescence. Potency, µM (titrated, usually from 57.5 µM), inactives show at the top dose activity change, negative = inhibition, most hits filed as inhibitors. 690 compounds, 4% hits; further: potency means the concentration at half of the fitted maximal effect; on the % scale 0 is the no-effect control and ±100 the full control effect
NLuc Km ctr = inhibits NanoLuc under Km conditions, PMP22 counter-screen; shares compounds with PMP22 txn prim; secreted NLuc enzyme, coelenterazine luminescence, Km conditions; Potency, µM (titrated, usually from 57.5 µM), for inactives: at the top dose activity change, negative = inhibition, actives largely listed as inhibitors; 690 compounds, 5% hits; AID 1508639; further: potency means the concentration at half of the fitted maximal effect; on the % scale 0 is the no-effect control and ±100 the full control effect
FLuc ctr PMP22 = counter-screen for PMP22 expression modulators: firefly luciferase inhibition | shares compounds with PMP22 txn prim | purified P. pyralis FLuc, luminescence, 10 min | Potency, µM (series often up to 57.5 µM), for inactives: at the top dose activity, negative = inhibition, most hits filed as inhibitors | 690 tested, under 10 active | AID 1508640; further: % of control where 0% means no effect
Target sequence (P08659 whole entry, looked up): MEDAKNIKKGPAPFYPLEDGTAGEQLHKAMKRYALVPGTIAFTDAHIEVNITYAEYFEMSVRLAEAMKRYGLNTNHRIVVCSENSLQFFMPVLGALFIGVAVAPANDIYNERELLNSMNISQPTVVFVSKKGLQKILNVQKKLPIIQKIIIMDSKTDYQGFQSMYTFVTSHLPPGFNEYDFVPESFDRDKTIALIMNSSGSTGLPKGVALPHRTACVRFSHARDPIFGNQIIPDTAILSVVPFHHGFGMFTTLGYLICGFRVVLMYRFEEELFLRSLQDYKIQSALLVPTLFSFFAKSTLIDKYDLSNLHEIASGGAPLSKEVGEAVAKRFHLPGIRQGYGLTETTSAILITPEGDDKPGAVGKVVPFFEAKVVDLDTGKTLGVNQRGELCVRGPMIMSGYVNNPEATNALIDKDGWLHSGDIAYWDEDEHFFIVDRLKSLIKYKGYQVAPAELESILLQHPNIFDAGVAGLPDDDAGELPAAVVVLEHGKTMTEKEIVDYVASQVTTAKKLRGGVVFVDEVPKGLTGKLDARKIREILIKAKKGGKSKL
S16 F2sN tox cnf = confirmation of cytotoxicity in S16 Pmp22-F2sN Schwann cells (luciferase reporters placed in the Pmp22 gene). 690 compounds, 7% hits. Potency, µM (highest dose often 57.5 µM), inactives show at the top dose activity change, negative = viability loss, actives largely listed as cytotoxic. shares compounds with PMP22 txn prim. S16 Schwann cells viability, CellTiter-Glo ATP luminescence, 24 h. AID 1508641; further: potency means the concentration at half of the fitted maximal effect; on the % scale 0 is the no-effect control and ±100 the full control effect
PMP22 txn cnf = confirmation of modulators of PMP22 gene transcription in S16 cells; Potency, µM (top dose mostly 57.5 µM), for the others: at the highest dose activity change, negative = inhibition, actives largely listed as inhibitors; 690 compounds, 22% hits; AID 1508646; S16 Schwann cells Pmp22-F2sN, dual luciferase, 24 h; shares compounds with PMP22 txn prim; active means clear falling dose curves in both reporters; inconclusive means both reporters move, but less clearly or upward; inactive means either reporter flat; the % is the FLuc reporter signal; further: potency means the concentration at half of the fitted maximal effect
* = called active by the depositor; [ ] = remark or other dose. Hits are enriched below; roughly 3.2% of the tested compounds scored in any of these assays. Unless noted, the call rests on the fitted dose curve; in most records, active means well fitted curve in the direction sought with a large enough effect; inconclusive means small, poorly fitted or top-dose-only effect, or another doubt; inactive means no such curve, though single readings can be large; an effect the other way counts as inactive or inconclusive.

What do the screens show for `COc1cccc(N2CCN(c3ncnc4c3c(-c3ccccc3)cn4-c3cccc(C(F)(F)F)c3)CC2)c1`?
p53null 32C tox: -12%; p53null 39C kill: 3%; PMP22 txn prim: 2%; S16 F2sN tox: 14%; mTORC1 inh: 13%

What do the screens show for `O=C(C1CCN(c2ncnc3c2nc2n3CCCCC2)CC1)N1CCN(c2cccc(Cl)c2)CC1`?
p53null 32C tox: 7%; p53null 39C kill: -23%; PMP22 txn prim: inconclusive; S16 F2sN tox: -28%; mTORC1 inh: -10%

What do the screens show for `Cc1ccc(CN2CCCn3nc(C(=O)NC(C)C)cc3C2=O)cc1`?
p53null 32C tox: 1%; p53null 39C kill: 6%; PMP22 txn prim: -18%; S16 F2sN tox: 15%; mTORC1 inh: inconclusive

How did O=c1c2cc3c(cc2nc2sc(Nc4ccccc4)nn12)OCO3 do in these assays?
p53null 32C tox: 10µM*; p53null 39C kill: 6.3µM*; PMP22 txn prim: -4%; S16 F2sN tox: 15%; mTORC1 inh: 4%

Results for COc1ccc(C2=C(C)C(=NCCCN3CCN(c4cc(C)ccc4C)CC3)NS2(=O)=O)cc1 ?
p53null 32C tox: -3%; p53null 39C kill: -7%; PMP22 txn prim: 15µM*; S16 F2sN tox: 1%; mTORC1 inh: -4%; NLuc saturating: -7%; NLuc Km ctr: -2%; FLuc ctr PMP22: 2%; S16 F2sN tox cnf: -5%; PMP22 txn cnf: inconclusive

Results for COc1cccc(-n2c(SCC(=O)Nc3c(C)cc(C)cc3C)nc3c([nH]c4ccccc43)c2=O)c1 ?
p53null 32C tox: 4%; p53null 39C kill: 17%; PMP22 txn prim: 12µM*; S16 F2sN tox: -1%; mTORC1 inh: inconclusive; NLuc saturating: -6%; NLuc Km ctr: -11%; FLuc ctr PMP22: 4%; S16 F2sN tox cnf: 2%; PMP22 txn cnf: inconclusive

How did C=CCn1c(SCC(=O)NC2CCS(=O)(=O)C2)nnc1-c1cc2c(s1)CCC(CC)C2 (configuration not stated) do in these assays?
p53null 32C tox: -27%; p53null 39C kill: -17%[1.84 µM]

How did Clc1cccc(N2CCN(c3ncnc4c3nc3n4CCCCC3)CC2)c1 do in these assays?
p53null 32C tox: -18%; p53null 39C kill: inconclusive; PMP22 txn prim: 20µM*; S16 F2sN tox: -10%; mTORC1 inh: -21%; NLuc saturating: inconclusive; NLuc Km ctr: 14µM*; FLuc ctr PMP22: -3%; S16 F2sN tox cnf: inconclusive; PMP22 txn cnf: inconclusive

Results for CCC(=O)N1CCc2cc(Br)cc(S(=O)(=O)N3CCCC(C(=O)NCc4cccc(OC)c4)C3)c21 (configuration not stated) ?
p53null 32C tox: 5%; p53null 39C kill: -14%; PMP22 txn prim: 14µM*; S16 F2sN tox: 18%; mTORC1 inh: -3%; NLuc saturating: -17%; NLuc Km ctr: 5%; FLuc ctr PMP22: 7%; S16 F2sN tox cnf: -21%; PMP22 txn cnf: -41%

How did CCc1ccc(-c2nc(CN3CCC(C(=O)NCCc4ccc(Cl)cc4)CC3)c(C)o2)cc1 do in these assays?
p53null 32C tox: 1%; p53null 39C kill: -17%; PMP22 txn prim: 16µM*; S16 F2sN tox: 16%; mTORC1 inh: -4%; NLuc saturating: -7%; NLuc Km ctr: 2%; FLuc ctr PMP22: -13%; S16 F2sN tox cnf: inconclusive; PMP22 txn cnf: inconclusive

Results for O=C(Cc1ccccc1)Nc1sc2c(c1C(=O)Nc1ccccc1)CCCCC2 ?
p53null 32C tox: -7%; p53null 39C kill: -18%; PMP22 txn prim: inconclusive; S16 F2sN tox: -12%; mTORC1 inh: inconclusive

Results for O=C(CSc1nc2ccsc2c(=O)n1-c1ccc(Br)cc1)NCc1ccc(Cl)cc1 ?
p53null 32C tox: -3%; p53null 39C kill: 1%; PMP22 txn prim: 12µM*; S16 F2sN tox: 2%; mTORC1 inh: inconclusive; NLuc saturating: -5%; NLuc Km ctr: -2%; FLuc ctr PMP22: 5%; S16 F2sN tox cnf: 3%; PMP22 txn cnf: inconclusive

How did Cc1c(Cl)cccc1N1C(N)=C(C#N)C(c2cc(CN3CCOCC3)cs2)C2=C1CCCC2=O (configuration not stated) do in these assays?
p53null 32C tox: 0%[9.22 µM]; p53null 39C kill: -8%; PMP22 txn prim: 7.2µM*; S16 F2sN tox: -6%; mTORC1 inh: -3%; NLuc saturating: inconclusive; NLuc Km ctr: inconclusive; FLuc ctr PMP22: -8%; S16 F2sN tox cnf: -10%; PMP22 txn cnf: -31%

What do the screens show for `CCN(C(=O)CSc1nc2ccccc2nc1Cc1ccc(F)cc1)c1cccc(C)c1`?
p53null 32C tox: 44%; p53null 39C kill: 25%; PMP22 txn prim: -51%; S16 F2sN tox: -15%; mTORC1 inh: 4%

Results for Cc1cccc(C(=O)Nc2cccc(C(=O)OCc3cc(=O)n4nc(C(C)C)sc4n3)c2)c1 ?
p53null 32C tox: 0%; p53null 39C kill: -6%; PMP22 txn prim: 13µM*; S16 F2sN tox: -7%; mTORC1 inh: 13%; NLuc saturating: 2%; NLuc Km ctr: 0%; FLuc ctr PMP22: inconclusive; S16 F2sN tox cnf: -15%; PMP22 txn cnf: 30%

Results for CCCn1c2ccccc2c2cnn(CC(=O)NCCc3ccc(C)cc3)c(=O)c21 ?
p53null 32C tox: 0%; p53null 39C kill: -5%; PMP22 txn prim: -30%; S16 F2sN tox: -4%; mTORC1 inh: -12%

From PubChem BioAssay
